Laboratory results from the supplement of paper PMC12636033.
± gives the standard deviation of the averaged measurements. Whole data set: some 33,000 sequences, median “E-score (rank enrichment, -0.5 to 0.5)” near -0.0043, cut for the highest 2% near 0.24. The entries come from a sample that favours the highest values as a whole.

What follows are sequences tested on 2Sp-muMax20 (muMax20 with two 2,6-bis(methyl)pyridine Cys staples) (assay: PBM 8-mer E-score (E-score (rank enrichment, -0.5 to 0.5)); higher = stronger preferential binding).
Method: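 Protein binding microarray (universal PBM chip covering all 10-mers in fixed probe flanks) with chemically synthesized human Max(13-93) bHLH-LZ analogs (not full-length Max) bearing noncanonical residues (hArg, Tha, Aib, Nle at 65) and aromatic Cys staples. Read-out per 8-mer (and its reverse complement): E-score (rank-based enrichment, -0.5 to 0.5) and Z-score of median probe intensity.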

Sequence	PBM 8-mer E-score
GACTAGCA	0.102 ± 0.099
ATTTGAAG	0.0351 ± 0.054
AGCATGAA	0.174 ± 0.04
CACGTGTA	0.389 ± 0.023
ACGTTATA	0.204 ± 0.072
AAAAGGTG	-0.103 ± 0.028
ACTGAACG	-0.181 ± 0.086
CCCCCACC	-0.321 ± 0.032
ATAAGGTA	0.164 ± 0.031
TAACGTGA	0.093 ± 0.036
AAAGCTAT	0.0921 ± 0.032
ATTGTCTG	0.0837 ± 0.039
AGTCATAT	0.24 ± 0.015
GTGCAGTA	0.106 ± 0.039
CGATATAG	0.116 ± 0.068
ATATCAAT	0.172 ± 0.089
TATATAAA	0.275 ± 0.019
GGTAATTA	0.147 ± 0.011
CTACATAA	0.122 ± 0.021
ACATGTGC	0.283 ± 0.052
ATTACATC	0.126 ± 0.094
ACAGAGAA	0.129 ± 0.14
CGCATTAA	0.0861 ± 0.014
ATACTGTC	0.183 ± 0.041
AATCCACT	-0.0636 ± 0.11

Sequence	PBM 8-mer E-score
CTGTAATC	0.0629 ± 0.045
AAAAGCGC	0.236 ± 0.064
GCTGTTGA	-0.119 ± 0.013
GACCCCAC	0.131 ± 0.021
GACTACAC	0.016 ± 0.034
TAGCGGCA	-0.00468 ± 0.025
CCCCCTCC	-0.0372 ± 0.049
AGTTTAAA	0.181 ± 0.021
CATCCAAC	0.124 ± 0.056
ATCGAAGC	-0.0587 ± 0.14
AGCGCGCC	0.123 ± 0.087
CATATTAG	0.222 ± 0.025
AAAAGCTG	0.272 ± 0.0057
ACTCGCTG	-0.155 ± 0.038
ACGGGTGC	-0.0393 ± 0.032
CCCTCCCC	0.142 ± 0.11
AAAATCAC	0.28 ± 0.0095
GCCCGCCC	0.16 ± 0.039
AATGGGGA	0.112 ± 0.047
TACAATAA	0.321 ± 0.051
GAAATGTA	0.0185 ± 0.077
ATAACTTG	0.241 ± 0.012
ATCAATTA	0.28 ± 0.041
AGATATAG	0.174 ± 0.0033
ATTGGGCC	0.00386 ± 0.043

Sequence	PBM 8-mer E-score
GATTTTCC	-0.0716 ± 0.0054
ATGAAAGA	0.095 ± 0.12
GTATAGAC	0.121 ± 0.0088
AATATACT	0.0855 ± 0.0041
AATGCTGA	0.11 ± 0.11
GACGACTA	0.138 ± 0.051
AAGGCCTT	0.293 ± 0.052
CAAATGTA	0.188 ± 0.012
CAACTAGC	0.0239 ± 0.018
ATACAAGC	0.252 ± 0.076
CAAAACTA	0.103 ± 0.013
CCCCCATA	0.0149 ± 0.042
CACATGTA	0.312 ± 0.02
TAACTAGA	0.216 ± 0.032
GAAGCCGA	-0.13 ± 0.0099
AGCTTATA	0.249 ± 0.15
TGTTCCAA	-0.0197 ± 0.029
GTATATAC	0.0149 ± 0.075
CCCCACCC	0.23 ± 0.1
GGGGAACA	0.124 ± 0.0046
GCACGTAC	0.0252 ± 0.017
ATCAATTG	0.255 ± 0.068
ACCCCTCA	0.158 ± 0.055
CTTGACGA	0.00312 ± 0.0077
ACCTAAGT	-0.0381 ± 0.043

Sequence	PBM 8-mer E-score
AGATGTGG	0.0241 ± 0.00082
CATTAGTA	-0.0474 ± 0.081
AACGACTA	0.0385 ± 0.073
CATGTAAA	0.12 ± 0.055
AAAGTACC	0.17 ± 0.02
CACACGCG	0.281 ± 0.035
CGAATTTA	0.131 ± 0.035
AAATATAG	0.148 ± 0.036
CACAAGGG	-0.0596 ± 0.022
CATATAGA	0.182 ± 0.038
AGTATACT	0.287 ± 0.014
CGGCGGGA	-0.183 ± 0.048
AATAATTC	0.189 ± 0.046
GAGCCAGA	-0.216 ± 0.14
TCATTTCA	0.171 ± 0.068
CGACGTGA	0.063 ± 0.051
AGCTTATC	0.0357 ± 0.093
ACCTCTCT	-0.0431 ± 0.11
ACGTGCCT	0.257 ± 0.045
AAGTCGAC	0.0839 ± 0.081
ACTTAATA	0.156 ± 0.042
ATAAGGAC	0.0211 ± 0.092
ATTAATTC	0.229 ± 0.026
CATAATTA	0.253 ± 0.034
AGCGTGCG	0.178 ± 0.02

Sequence	PBM 8-mer E-score
ACCGCCCG	-0.242 ± 0.065
AGCATTAG	0.0579 ± 0.1
ATAGCTAC	0.204 ± 0.0011
ACATGTTA	0.3172 ± 0.0015
ACGTGCCG	0.0769 ± 0.0064
GACTATAA	0.0335 ± 0.072
AATTGTGT	0.124 ± 0.015
GTCAAATA	0.163 ± 0.093
CTGTACAA	0.0666 ± 0.029
CCCGTGAG	-0.225 ± 0.016
CATTCGCA	0.0276 ± 0.0019
GATTGATA	0.115 ± 0.015
CTTATGAC	0.0201 ± 0.0061
ATCACATG	0.305 ± 0.021
AATTTGGT	-0.00788 ± 0.03
CGACTCCC	-0.0206 ± 0.024
ACGGGACC	-0.245 ± 0.039
GGATATTA	0.161 ± 0.084
GGCTGGGA	-0.0185 ± 0.052
ACATGCAC	0.0958 ± 0.01
CGATGTGA	0.0746 ± 0.018
CGCATGCA	0.161 ± 0.026
CTAGAGTC	-0.122 ± 0.025
TGTACAAA	0.244 ± 0.054
AAACATGG	0.153 ± 0.0082

Sequence	PBM 8-mer E-score
CTATATTA	0.168 ± 0.018
AAGGCCGC	-0.0467 ± 0.032
GCCCCTCC	0.237 ± 0.036
CCCAACAC	0.00365 ± 0.023
AGGCTCAC	-0.168 ± 0.071
ATCTCACA	0.141 ± 0.066
CCGCATCG	-0.258 ± 0.046
ATCTTATC	0.0505 ± 0.042
CGACATGC	0.0468 ± 0.0062
CCTCCCAA	0.0742 ± 0.037
CGAGGGGA	0.021 ± 0.025
GCATTACC	-0.136 ± 0.01
GGAGGTGA	-0.109 ± 0.038
AAAGTATT	0.223 ± 0.0032
GTGGGCGA	0.263 ± 0.088
CTAAGTTA	0.0843 ± 0.017
GTCAATTA	0.0735 ± 0.075
CATAATCA	0.122 ± 0.058
TTCGAAAA	0.0928 ± 0.011
CTATAAAC	0.0618 ± 0.024
TATGTACA	0.25 ± 0.028
CACGATAA	0.0394 ± 0.0045
ATGTGAAA	0.319 ± 0.026
ATTGTTTA	-0.0168 ± 0.043
AATGCGCA	0.229 ± 0.021

Sequence	PBM 8-mer E-score
GCTTGTCA	-0.15 ± 0.028
AGTTGCAG	0.122 ± 0.058
CGCCCACA	0.216 ± 0.018
ATTTAATG	0.122 ± 0.031
AAGGCTAA	0.0957 ± 0.095
CGAGAAAA	-0.0823 ± 0.086
CTAATCTA	0.0847 ± 0.035
ATTCGAGC	-0.0718 ± 0.14
TGTTAACA	0.2746 ± 0.0014
AGGTGGAT	-0.1057 ± 0.00054
GCACGTCC	-0.107 ± 0.035
CATATATC	0.232 ± 0.0054
ACCTGTGC	-0.0312 ± 0.029
AACAAAAA	-0.0104 ± 0.045
GTAGAATA	0.253 ± 0.0027
AACGTGCG	0.129 ± 0.11
TACGCTAA	0.218 ± 0.0075
AACTTACC	-0.00702 ± 0.031
AGGGACCT	-0.13 ± 0.0014
AACATGTT	0.304 ± 0.043
AGTGGGGG	-0.0461 ± 0.0062
ACCCGCCC	0.3697 ± 0.0017
